According to PubChem BioAssay (NCI):
About 83,000 compounds went through this panel and 20% of them were active in at least one assay; those are over-represented in the sample as a whole.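 96-well plates, one dose, 48 hours. Percent growth reported; active if below 10.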 Active and inactive are the calls of the source.

How the values were obtained:
Assay in all cases: NCI-60 one-dose screen, 48 h (100 = growth as untreated, 0 = no growth, -100 = all killed)
Conditions in all cases: 10 µM unless noted
DU-145 prostate = tested on: DU-145 prostate
MALME-3M melanoma = tested on: MALME-3M melanoma
MDA-MB-231 breast = tested on: MDA-MB-231 breast
RXF 393 renal = tested on: RXF 393 renal
SF-268 CNS = tested on: SF-268 CNS
SF-539 CNS = tested on: SF-539 CNS
UACC-257 melanoma = tested on: UACC-257 melanoma
M14 melanoma = tested on: M14 melanoma
HCT-15 colon = tested on: HCT-15 colon
SNB-75 CNS = tested on: SNB-75 CNS
SNB-19 CNS = tested on: SNB-19 CNS
U251 CNS = tested on: U251 CNS
PC-3 prostate = tested on: PC-3 prostate
SK-MEL-5 melanoma = tested on: SK-MEL-5 melanoma
UACC-62 melanoma = tested on: UACC-62 melanoma
LOX IMVI melanoma = tested on: LOX IMVI melanoma
SK-MEL-28 melanoma = tested on: SK-MEL-28 melanoma
HT29 colon = tested on: HT29 colon
SF-295 CNS = tested on: SF-295 CNS
K-562 leukemia = tested on: K-562 leukemia

| Compound | growth (DU-145 prostate) | growth (MALME-3M melanoma) | growth (MDA-MB-231 breast) | growth (RXF 393 renal) | growth (SF-268 CNS) | growth (SF-539 CNS) | growth (UACC-257 melanoma) | growth (M14 melanoma) | growth (HCT-15 colon) | growth (SNB-75 CNS) | growth (SNB-19 CNS) | growth (U251 CNS) | growth (PC-3 prostate) | growth (SK-MEL-5 melanoma) | growth (UACC-62 melanoma) | growth (LOX IMVI melanoma) | growth (SK-MEL-28 melanoma) | growth (HT29 colon) | growth (SF-295 CNS) | growth (K-562 leukemia) |
| --- | --- | --- | --- | --- | --- | --- | --- | --- | --- | --- | --- | --- | --- | --- | --- | --- | --- | --- | --- | --- |
| Cc1ccc(O)c(Cc2ccccc2)c1 | 108% (inactive) | 143% (inactive) | 96.7% (inactive) | 103% (inactive) | 99.6% (inactive) | 100% (inactive) | 93.7% (inactive) | 101% (inactive) | 107% (inactive) | 74.9% (inactive) | 96.9% (inactive) | 94.6% (inactive) | 79.9% (inactive) | 109% (inactive) | 90.2% (inactive) | 96.4% (inactive) | 108% (inactive) | – | – | – |
| NCCCOc1cc2ccccc2cc1C(=O)NCCCOc1cc2ccccc2cc1C(=O)Nc1ccc(Cl)cc1O | -21.3% (active) | -82.5% (active) | -87.9% (active) | -96.5% (active) | -27.8% (active) | -93.7% (active) | -69.2% (active) | -74.6% (active) | -55.3% (active) | -68.2% (active) | -65.9% (active) | -86.1% (active) | -86.1% (active) | -70% (active) | -88.6% (active) | -89.6% (active) | -89.2% (active) | -90.7% (active) | – | – |
| CCOc1cccc(/C=N/NC(=O)c2ccc(Nc3ccnc(C(F)(F)F)c3)cc2)c1O | 29.8% (inactive) | 19.9% (inactive) | 27.4% (inactive) | 22% (inactive) | 22.7% (inactive) | 0.3% (active) | 12.4% (inactive) | -20.3% (active) | 19.1% (inactive) | 20.6% (inactive) | 20% (inactive) | 15.9% (inactive) | 50.8% (inactive) | -54.3% (active) | -6.19% (active) | 2.5% (active) | 19.2% (inactive) | 49.3% (inactive) | 8.46% (active) | – |
| CC1=C(O)C(=O)C(c2c(C)cc(C)c(Br)c2C)=C(O)C1=O | 78.4% (inactive) | – | 93.5% (inactive) | 28.9% (inactive) | – | 65.2% (inactive) | 86.5% (inactive) | 70.2% (inactive) | 35.5% (inactive) | 59.6% (inactive) | 63.9% (inactive) | 65.8% (inactive) | 84.5% (inactive) | 57.4% (inactive) | 40.7% (inactive) | 35.7% (inactive) | 73.5% (inactive) | 66.7% (inactive) | 52.6% (inactive) | 48.8% (inactive) |
| Cc1cc(C#Cc2ccccc2)ccc1-n1c(/C=C/c2ccc(F)cc2)nc2ccccc2c1=O | 98.5% (inactive) | – | 75.9% (inactive) | 99.1% (inactive) | 86.4% (inactive) | 102% (inactive) | 86.7% (inactive) | 81.2% (inactive) | 69.8% (inactive) | 86.5% (inactive) | 88.5% (inactive) | – | 18.2% (inactive) | 36.8% (inactive) | 55.1% (inactive) | 71.2% (inactive) | 94.4% (inactive) | 59.3% (inactive) | – | 48.5% (inactive) |
| Nc1ncnc2c1N=C(c1ccc(F)cc1)CC(c1sc(Cl)nc1Cl)N2 (centres undefined) | 98.8% (inactive) | 111% (inactive) | 88.2% (inactive) | 78.3% (inactive) | 85.4% (inactive) | 85.7% (inactive) | 91% (inactive) | 109% (inactive) | 102% (inactive) | 74% (inactive) | 92.9% (inactive) | 84.7% (inactive) | 79.5% (inactive) | 92% (inactive) | 94.5% (inactive) | 93% (inactive) | 102% (inactive) | 92.2% (inactive) | 95.8% (inactive) | – |
| CC(=O)N[C@@H](CCC(N)=O)C(=O)O | 112% (inactive) | – | 87.2% (inactive) | 90% (inactive) | 108% (inactive) | 113% (inactive) | 97.4% (inactive) | 93.4% (inactive) | 113% (inactive) | 69.2% (inactive) | 126% (inactive) | 102% (inactive) | 74.5% (inactive) | 101% (inactive) | 98.2% (inactive) | 91.4% (inactive) | 101% (inactive) | 95.6% (inactive) | – | 9.01% (active) |
| NC(=Nc1ccccc1)SCCCSC(N)=Nc1ccccc1 | 95.7% (inactive) | – | 79.5% (inactive) | 99.5% (inactive) | 95.6% (inactive) | 93.6% (inactive) | 108% (inactive) | 95.6% (inactive) | 82.4% (inactive) | 78.4% (inactive) | 95.8% (inactive) | 95.6% (inactive) | 74.7% (inactive) | 85.5% (inactive) | 73.4% (inactive) | 86.7% (inactive) | 106% (inactive) | 93.9% (inactive) | – | 75% (inactive) |
| O=C(O)c1ccccc1N=Cc1ccccc1 | 108% (inactive) | – | 109% (inactive) | 132% (inactive) | 109% (inactive) | 101% (inactive) | 113% (inactive) | 109% (inactive) | 111% (inactive) | 119% (inactive) | 112% (inactive) | 106% (inactive) | 87.6% (inactive) | 116% (inactive) | 119% (inactive) | 92.6% (inactive) | 129% (inactive) | 108% (inactive) | – | 99.2% (inactive) |
| COc1ccc(/C(=C\c2ccc3c(c2)OCO3)C(=O)Nc2nc3ccccc3s2)cc1 | 102% (inactive) | 95.3% (inactive) | 102% (inactive) | 118% (inactive) | 96% (inactive) | 104% (inactive) | 99.7% (inactive) | 107% (inactive) | 93.2% (inactive) | 103% (inactive) | 109% (inactive) | 101% (inactive) | 106% (inactive) | 98.9% (inactive) | 102% (inactive) | 100% (inactive) | 104% (inactive) | 94.6% (inactive) | – | – |
| O=C(NCCNC(=O)c1cc(S(=O)(=O)NCCc2ccccc2)c(O)c(O)c1O)c1cc(S(=O)(=O)NCCc2ccccc2)c(O)c(O)c1O | 77.1% (inactive) | 94.3% (inactive) | 59.9% (inactive) | 78.1% (inactive) | 45.9% (inactive) | 20.3% (inactive) | 86.1% (inactive) | 44.4% (inactive) | 40.5% (inactive) | 63% (inactive) | 35.7% (inactive) | 31.3% (inactive) | 40.2% (inactive) | 15.6% (inactive) | -15% (active) | 15% (inactive) | 54.2% (inactive) | 108% (inactive) | – | – |
| O=C(Nc1ccccc1Cl)Oc1ccc2ccccc2c1 | 107% (inactive) | – | 88.7% (inactive) | 99.6% (inactive) | 101% (inactive) | 92.5% (inactive) | 93.5% (inactive) | 101% (inactive) | 99.2% (inactive) | 83.7% (inactive) | 98.3% (inactive) | 103% (inactive) | 102% (inactive) | 110% (inactive) | 91.8% (inactive) | 95.1% (inactive) | 106% (inactive) | 98.9% (inactive) | – | 85.3% (inactive) |
| C=CCN(CCOC(=O)c1ccc([N+](=O)[O-])cc1)CCOC(=O)c1ccc([N+](=O)[O-])cc1 | – | 98.8% (inactive) | 96.2% (inactive) | 138% (inactive) | 98% (inactive) | 110% (inactive) | 97.8% (inactive) | 105% (inactive) | 118% (inactive) | 83.7% (inactive) | 108% (inactive) | 103% (inactive) | 85.4% (inactive) | 94.8% (inactive) | 110% (inactive) | 88.8% (inactive) | 106% (inactive) | 111% (inactive) | 107% (inactive) | 92.3% (inactive) |
| Cc1nc2n[nH]c(N)c2nc1C | 119% (inactive) | 105% (inactive) | 120% (inactive) | 119% (inactive) | – | 103% (inactive) | 96.8% (inactive) | 125% (inactive) | 103% (inactive) | 93.1% (inactive) | 103% (inactive) | 107% (inactive) | 102% (inactive) | 96.6% (inactive) | 106% (inactive) | 98.9% (inactive) | 105% (inactive) | 93.6% (inactive) | 105% (inactive) | – |
| COc1cc(OC)cc(-c2n/c(=C\c3c(O)[nH]c4ccc(Cl)cc34)cc3c2=Nc2ccccc2-3)c1 | 18.4% (inactive) | – | 64.5% (inactive) | 76.8% (inactive) | 52.8% (inactive) | 104% (inactive) | 108% (inactive) | 86% (inactive) | 84.2% (inactive) | 93.7% (inactive) | 79.5% (inactive) | 17.6% (inactive) | 69.3% (inactive) | 92.9% (inactive) | 104% (inactive) | 18.8% (inactive) | 109% (inactive) | 15.6% (inactive) | – | 28% (inactive) |
| COc1ccc2nc(NC(=O)/C(=C/c3cc(OC)c(OC)c(OC)c3)c3ccc(OC)c(OC)c3)sc2c1 | 106% (inactive) | 98% (inactive) | 68.8% (inactive) | 107% (inactive) | 99.9% (inactive) | 102% (inactive) | 97.2% (inactive) | 104% (inactive) | 100% (inactive) | 94.3% (inactive) | 102% (inactive) | 94.6% (inactive) | 86.8% (inactive) | 93% (inactive) | 90.5% (inactive) | 90.4% (inactive) | 105% (inactive) | 88.4% (inactive) | – | – |
